# Values joined by “and” are separate entries in the source; they are usually repeats but may differ in a detail not shown here. Identical values can stand only once. Some structures have more than one record in an assay (separate samples or runs), and their calls can disagree. Active and inactive are the calls of the source. Rule as the data show it, unless noted: active = inhibition above about 80%; inactive = the rest.
# What was measured:
# [1] = compounds altering circadian rhythm period length – cell-based, LOPAC library, luminescence reporter (AID 2774; call rule not given here;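 also: values are relative to mean of DMSO wells on each plate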); conditions: circadian reporter cells, at 7 µM, actives lie on both sides
# [2] = growth inhibition, single agent or in combination, cell-based, chromothripsis tumors, cisplatin or BGB combos (AID 1671449); conditions: LFS_MB_P medulloblastoma cells;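 also: cells exposed for 96 hours; 0% = vehicle DMSO and 100% = killing by high DMSO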
# [3] = growth inhibition, single agent and combos, cell-based, chromothripsis tumors, cisplatin or BGB combos (AID 1671450); conditions: HDN33 neuroblastoma cells, stronger effect = higher value;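 also: cells exposed to compound for four days; 0% = vehicle DMSO and 100% = cell killing by high DMSO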
# [4] = growth inhibition, single agents and combos, ICB984, cell-based, cisplatin or BGB combos, synergistic combos for chromothripsis tumors (AID 1671451; call rule not given here;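 also: cells exposed for 96 hours before readout; 0% = vehicle DMSO and 100% = killing by high DMSO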); conditions: ICB984 medulloblastoma cells, drug combinations, stronger effect = higher value
# [5] = growth inhibition, single agents and combos, LFS_MB_1R, cell-based, cisplatin or BGB combos, synergistic combos for chromothripsis tumors (AID 1671452); conditions: LFS_MB_1R medulloblastoma cells, stronger effect = higher value;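 also: cells exposed for 96 hours before readout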
# [6] = growth inhibition, single agents and combos, HTB85, cell-based, BGB or cisplatin IC20 combos, synergistic combos for chromothripsis tumors (AID 1671453); conditions: HTB85 osteosarcoma cells, drug combinations, stronger effect = higher value;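 also: cells exposed for 96 hours before readout; 0% = vehicle DMSO and 100% = high DMSO killing control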
# [7] = growth inhibition, single agents and combos, CRL2098, cell-based, BGB or cisplatin IC20 combos, synergistic combos for chromothripsis tumors (AID 1671454); conditions: CRL2098 osteosarcoma cells, drug combinations, stronger effect = higher value;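 also: cells exposed for 96 h before readout; 0% = vehicle DMSO and 100% = killing by high DMSO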
# [8] = growth inhibition, single agents and combos, HD-MB03, cell-based, BGB or cisplatin IC20 combos, synergistic combos for chromothripsis tumors (AID 1671455; in the data active = inhibition above about 83%;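 also: 0% = vehicle DMSO and 100% = high DMSO as cytotoxic control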); conditions: HD-MB03 medulloblastoma cells, stronger effect = higher value
# [9] = growth inhibition, single agents and combos, UWB1.289, cell-based, BGB or cisplatin combos, synergistic combos for chromothripsis tumors (AID 1671456); conditions: UWB1.289 ovarian carcinoma cells, stronger effect = higher value;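 also: cells exposed to compound for four days; 0% = vehicle DMSO and 100% = killing by high DMSO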
# [10] = growth inhibition, single agents and combos, LFS_MB_2R, cell-based, cisplatin combos, synergistic combos for chromothripsis tumors (AID 1671457); conditions: LFS_MB_2R medulloblastoma cells, stronger effect = higher value;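 also: cells exposed to compound for four days before readout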
# [11] = growth inhibition, MDA-MB-436, cell-based, BGB or cisplatin combos, synergistic combos for chromothripsis tumors (AID 1671458; call rule not given here;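 also: cells exposed for 96 hours; 0% = vehicle DMSO and 100% = killing by high DMSO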); conditions: MDA-MB-436 breast carcinoma growth inhibition, drug combinations, stronger effect = higher value
# [12] = UWB1.289_BRCA1 ovarian cancer growth, cell-based, BGB or cisplatin combinations (AID 1671459); conditions: UWB1.289 BRCA1 ovarian carcinoma, drug combinations, stronger effect = higher value
# [13] = drug combination toxicity in non-malignant astrocytes – cell-based, BGB or cisplatin IC20 combos, cytotoxicity control for chromothriptic childhood tumor combination screen (AID 1671460); conditions: Human astrocytes, viability inhibition, drug combinations, at 0.5 µM, stronger effect = higher value;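 also: cells exposed to compounds for 96 hours before viability readout; 0% = vehicle and 100% = killing control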
# [14] = BT084 cell growth, single and combined drugs, ICGC_MB145, cisplatin and BGB IC40 combos (AID 1671461); conditions: BT084 medulloblastoma cells, drug combinations, stronger effect = higher value;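 also: cells exposed to drugs for 96 hours; 0% = vehicle DMSO and 100% = high DMSO full killing control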
# [15] = RCMB18 cell growth, single agent and combined, cisplatin and BGB IC40 combos (AID 1671462); conditions: RCMB18 medulloblastoma cells, stronger effect = higher value;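 also: cells exposed to compound for four days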
# [16] = CRL1545 cell growth, single agent and combined, cisplatin and BGB IC20 combos (AID 1671464); conditions: CRL1545 osteosarcoma cells, stronger effect = higher value;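 also: cells exposed to compound for 96 hours before readout; 0% = vehicle DMSO and 100% = high DMSO killing control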
# [17] = at 0.5 µM, stronger effect = higher value
# [18] = measured here: combination with BGB IC20, at 0.005 µM
# [19] = measured here: combination with BGB IC40, at 0.005 µM
# [20] = measured here: combination with BGB IC40, at 0.05 µM
# [21] = measured here: combination with cisplatin, at 0.5 µM, stronger effect = higher value
# [22] = measured here: combination with cisplatin, at 5 µM, stronger effect = higher value
# [23] = measured here: with BGB IC20 combination, at 0.5 µM
# [24] = measured here: with cisplatin IC20 combination, at 0.5 µM
# [25] = measured here: 5 uM single agent, at 5 µM
# [26] = measured here: combination with cisplatin, at 0.5 µM
# [27] = measured here: combination with cisplatin, at 5 µM
# [28] = measured here: with BGB IC20, at 0.5 µM
# [29] = measured here: with BGB IC20, at 5 µM
# [30] = measured here: with cisplatin IC20, at 0.5 µM
# [31] = measured here: with cisplatin IC20, at 5 µM
# [32] = measured here: combination with BGB at IC20, at 0.5 µM
# [33] = measured here: combination with cisplatin at IC20, at 0.5 µM
# [34] = measured here: combo with BGB at IC20, at 0.5 µM
# [35] = measured here: combo with cisplatin at IC20, at 0.5 µM
# [36] = measured here: inhibition with BGB combination, at 0.05 µM
# [37] = measured here: inhibition with cisplatin combination, at 0.05 µM
# [38] = measured here: BGB combination, at 0.5 µM
# [39] = measured here: BGB combination, at 5 µM
# [40] = measured here: cisplatin combination, at 0.5 µM
# [41] = measured here: cisplatin combination, at 5 µM
# [42] = BGB combination, concentration series, at 5 µM
# [43] = cisplatin combination, concentration series, at 5 µM
# [44] = measured here: combo with BGB IC20
# [45] = measured here: combo with cisplatin IC20
# [46] = cisplatin combination, at 0.5 µM
# [47] = measured here: BGB IC40 combination 0.05 uM, at 0.05 µM
# [48] = measured here: BGB IC40 combination, at 0.05 µM
smiles,measurement,setting,value
C=CCN1CCC2(C)c3cc(O)ccc3CC1[C@@H]2C (some centres not stated),period change,[1],-0.025 h (inactive)
COc1cc(C2c3cc4c(cc3C(O)C3COC(=O)C23)OCO4)cc(OC)c1OC (configuration not stated),inhibition,[2]; [17],9.19% (inactive)
same,inhibition,[2]; [18],-13.4%
same,inhibition,[2]; [19],-36%
same,inhibition,[2]; [20],14.5%
same,inhibition,[2]; [21],-15.6%
same,inhibition,[2]; [22],45.9%
same,inhibition,"[3]; BGB combo, at 5 µM",67.6%
same,inhibition,[3]; at 0.5 µM,76.5% (inactive)
same,inhibition,"[3]; cisplatin combo, at 5 µM",70.5%
same,inhibition,[3]; [23],69.9%
same,inhibition,[3]; [24],66.6%
same,inhibition,"[3]; single agent, at 5 µM",91.8%
same,inhibition,"[4]; BGB IC20 combo, at 0.005 µM",44.2%
same,inhibition,"[4]; BGB IC40 combo, at 0.005 µM",19.6%
same,inhibition,"[4]; BGB IC40 combo, at 0.05 µM",10.9%
same,inhibition,[4]; at 0.5 µM,-21.6% (inactive)
same,inhibition,"[4]; cisplatin combo, at 0.05 µM",7.4%
same,inhibition,"[4]; cisplatin combo, at 0.5 µM",-22.1%
same,inhibition,"[4]; cisplatin combo, at 5 µM",19.8%
same,inhibition,[4]; [25],19.6%
same,inhibition,[5]; at 0.5 µM,38.7% (inactive)
same,inhibition,[5]; [20],42.5%
same,inhibition,[5]; [26],54.6%
same,inhibition,[5]; [27],60.9%
same,inhibition,[6]; at 0.5 µM,72.2% (inactive)
same,inhibition,[6]; [28],55.2%
same,inhibition,[6]; [29],54%
same,inhibition,[6]; [30],72.6%
same,inhibition,[6]; [31],73%
same,inhibition,"[6]; single agent, at 5 µM",89.8%
same,inhibition,[7]; at 0.5 µM,38.6% (inactive)
same,inhibition,[7]; [32],34.3%
same,inhibition,[7]; [33],46.2%
same,inhibition,[8]; at 0.5 µM,83.8% (active)
same,inhibition,[8]; [34],82.3%
same,inhibition,[8]; [35],76.1%
same,inhibition,[9]; at 0.5 µM,44.8% (inactive)
same,inhibition,[9]; [36],11.9%
same,inhibition,[9]; [37],39.3%
same,inhibition,[10]; at 0.5 µM,33.5% (inactive)
same,inhibition,[10]; [26],48.6%
same,inhibition,[10]; [27],47.1%
same,inhibition,[11]; at 0.5 µM,69.7% (inactive)
same,inhibition,[11]; [38],58.4%
same,inhibition,[11]; [39],53.6%
same,inhibition,[11]; [40],72.1%
same,inhibition,[11]; [41],74.9%
same,inhibition,[12]; [42],71.3%
same,inhibition,[12]; at 0.5 µM,57.4% (inactive)
same,inhibition,[12]; [43],70.5%
same,inhibition,[13],85.4% (active)
same,inhibition,[13]; [44],85.6%
same,inhibition,[13]; [45],76.9%
same,inhibition,[14]; at 0.5 µM,45.2% (inactive)
same,inhibition,[14]; [46],43.7%
same,inhibition,"[14]; cisplatin combination, at 5 µM",48.4%
same,inhibition,[14]; [47],22.9%
same,inhibition,"[14]; single agent, at 5 µM",62.7%
same,inhibition,[15]; at 0.5 µM,21.7% (inactive)
same,inhibition,"[15]; cisplatin combo, at 5 µM",29.2%
same,inhibition,[15]; [48],11.1%
same,inhibition,[15]; [26],20.9%
same,inhibition,"[15]; single agent, at 5 µM",18.7%
same,inhibition,[16]; at 0.5 µM,74.4% (inactive)
same,inhibition,[16]; [23],70.7%
same,inhibition,[16]; [24],76.3%
same,inhibition,"[16]; single agent, at 0.05 µM",49.3%
same,inhibition,"[16]; single agent, at 5 µM",85.7%
CCC1(O)C(=O)OCc2c1cc1n(c2=O)Cc2cc3ccccc3nc2-1 (configuration not stated),inhibition,[2]; [17],88.2% (active) and 9.86% (inactive)
same,inhibition,[2]; [18],-1.21% and 5.58%
same,inhibition,[2]; [19],-28.3% and -33.2%
same,inhibition,[2]; [20],-15.4% and -14.9%
same,inhibition,[2]; [21],109% and 46.9%
same,inhibition,[2]; [22],81.5% and 87.5%
same,inhibition,"[3]; BGB combo, at 5 µM",91.9% and 99.2%
same,inhibition,[3]; at 0.5 µM,76.6% (inactive) and 90.4% (active)
same,inhibition,"[3]; cisplatin combo, at 5 µM",89.8% and 99.4%
same,inhibition,[3]; [23],83.3% and 91.4%
same,inhibition,[3]; [24],71% and 86.5%
same,inhibition,"[3]; single agent, at 5 µM",93% and 99%
same,inhibition,"[4]; BGB IC20 combo, at 0.005 µM",-14.4% and -0.816%
same,inhibition,"[4]; BGB IC40 combo, at 0.005 µM",10.1% and 28.9%
same,inhibition,"[4]; BGB IC40 combo, at 0.05 µM",90.9% and 90.2%
same,inhibition,[4]; at 0.5 µM,0.67% (inactive) and -18.7% (inactive)
same,inhibition,"[4]; cisplatin combo, at 0.05 µM",90.9% and 89.8%
same,inhibition,"[4]; cisplatin combo, at 0.5 µM",8.68% and -15.9%
same,inhibition,"[4]; cisplatin combo, at 5 µM",-16.2% and -24.5%
same,inhibition,[4]; [25],-7.75% and -12.5%
same,inhibition,[5]; at 0.5 µM,18.3% (inactive) and 58.5% (inactive)
same,inhibition,[5]; [20],-2.41% and -26.5%
same,inhibition,[5]; [26],67.3% and 77.9%
same,inhibition,[5]; [27],84.7% and 77.9%
same,inhibition,[6]; at 0.5 µM,87% (active) and 98.3% (active)
same,inhibition,[6]; [28],83.6% and 98.1%
same,inhibition,[6]; [29],99.4% and 98.2%
same,inhibition,[6]; [30],89.5% and 97.8%
same,inhibition,[6]; [31],99.8% and 99.6%
same,inhibition,"[6]; single agent, at 5 µM",99.8%
same,inhibition,[7]; at 0.5 µM,61.8% (inactive) and 62.7% (inactive)
same,inhibition,[7]; [32],62.5% and 76.9%
same,inhibition,[7]; [33],58% and 56.3%
same,inhibition,[8]; at 0.5 µM,97.5% (active) and 99.2% (active)
same,inhibition,[8]; [34],96.5% and 99.2%
same,inhibition,[8]; [35],97.2% and 99.2%
same,inhibition,[9]; at 0.5 µM,66.6% (inactive) and 83.3% (active)
same,inhibition,[9]; [36],12.6% and 11.7%
same,inhibition,[9]; [37],11.3% and 20.8%
same,inhibition,[10]; at 0.5 µM,7.34% (inactive) and -4.41% (inactive)
same,inhibition,[10]; [26],19% and 21%
same,inhibition,[10]; [27],76.3% and 69.2%
same,inhibition,[11]; at 0.5 µM,54.1% (inactive) and 72% (inactive)
same,inhibition,[11]; [38],51.4% and 63.7%
same,inhibition,[11]; [39],74.8% and 70.3%
same,inhibition,[11]; [40],45.3% and 73.5%
same,inhibition,[11]; [41],82.3% and 82.8%
same,inhibition,[12]; [42],99.4% and 98.3%
same,inhibition,[12]; at 0.5 µM,67.6% (inactive) and 90.7% (active)
same,inhibition,[12]; [43],118% and 106%
same,inhibition,[13],60.8% (inactive) and 77.6% (inactive)
same,inhibition,[13]; [44],60.1% and 81.6%
same,inhibition,[13]; [45],47.8% and 70.6%
same,inhibition,[14]; at 0.5 µM,14.3% (inactive) and 17% (inactive)
same,inhibition,[14]; [46],23.6% and 35.1%
same,inhibition,"[14]; cisplatin combination, at 5 µM",44.9% and 40.2%
same,inhibition,[14]; [47],23.9% and 38.2%
same,inhibition,"[14]; single agent, at 5 µM",-2.08% and -14.2%
same,inhibition,[15]; at 0.5 µM,7.46% (inactive) and 14.2% (inactive)
same,inhibition,"[15]; cisplatin combo, at 5 µM",72.3% and 80.4%
same,inhibition,[15]; [48],5.45% and -12%
same,inhibition,[15]; [26],49.2% and 53.3%
same,inhibition,"[15]; single agent, at 5 µM",23.3% and 47.8%
same,inhibition,[16]; at 0.5 µM,54% (inactive) and 96.2% (active)
same,inhibition,[16]; [23],77.9% and 98.4%
same,inhibition,[16]; [24],42.1% and 95.1%
same,inhibition,"[16]; single agent, at 0.05 µM",32% and 28.6%
same,inhibition,"[16]; single agent, at 5 µM",99.8% and 99.9%
